In PubChem BioAssay (NCI):
Compounds without any hit were thinned out: in the full panel of roughly 83,000, 20% have a hit.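 In brief: 96-well plates, 48 h treatment, single concentration, percent growth endpoint.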 A number with no mark means an inactive call. Activity calls are given as the source filed them. The calls were made as follows: active = growth percent below 10; inactive = the rest.

Tests used:
Assay in all cases: NCI-60 one-dose screen, 48 h (100 = growth as untreated, 0 = no growth, -100 = all killed)
Settings in all cases: 10 µM unless noted
NCI-H23 lung = system: NCI-H23 lung
NCI-H226 lung = system: NCI-H226 lung
NCI-H322M lung = system: NCI-H322M lung
HOP-62 NSCLC = system: HOP-62 NSCLC
NCI-H460 lung = system: NCI-H460 lung
HOP-92 NSCLC = system: HOP-92 NSCLC
NCI-H522 lung = system: NCI-H522 lung
A549/ATCC NSCLC = system: A549/ATCC NSCLC
786-0 renal = system: 786-0 renal
COLO 205 colon = system: COLO 205 colon
DU-145 prostate = system: DU-145 prostate
K-562 leukemia = system: K-562 leukemia
MALME-3M melanoma = system: MALME-3M melanoma
MDA-MB-231 breast = system: MDA-MB-231 breast
SF-268 CNS = system: SF-268 CNS
SF-295 CNS = system: SF-295 CNS
SF-539 CNS = system: SF-539 CNS
UACC-257 melanoma = system: UACC-257 melanoma
M14 melanoma = system: M14 melanoma
RXF 393 renal = system: RXF 393 renal

| SMILES | growth (NCI-H23 lung) | growth (NCI-H226 lung) | growth (NCI-H322M lung) | growth (HOP-62 NSCLC) | growth (NCI-H460 lung) | growth (HOP-92 NSCLC) | growth (NCI-H522 lung) | growth (A549/ATCC NSCLC) | growth (786-0 renal) | growth (COLO 205 colon) | growth (DU-145 prostate) | growth (K-562 leukemia) | growth (MALME-3M melanoma) | growth (MDA-MB-231 breast) | growth (SF-268 CNS) | growth (SF-295 CNS) | growth (SF-539 CNS) | growth (UACC-257 melanoma) | growth (M14 melanoma) | growth (RXF 393 renal) |
| --- | --- | --- | --- | --- | --- | --- | --- | --- | --- | --- | --- | --- | --- | --- | --- | --- | --- | --- | --- | --- |
| Cc1[nH]c2ccc(F)cc2c1CCNC(=O)C1CCN(C(=O)c2ccccc2)CC1 | 99.3% [25 µM] | 83.7% [25 µM] | 86.3% [25 µM] | 84.6% [25 µM] | 101% [25 µM] | 4.45% [25 µM] (active) | 89.3% [25 µM] | 96.6% [25 µM] | 88.9% [25 µM] | 90.9% [25 µM] | 82.9% [25 µM] | 90.4% [25 µM] | 75.6% [25 µM] | 79.4% [25 µM] | 79.5% [25 µM] | 96.1% [25 µM] | 86.4% [25 µM] | 98.3% [25 µM] | 98.3% [25 µM] | – |
| Cc1cc(C)n(-c2nnc3n2N=C(c2ccc(-c4ccccc4)cc2)CS3)n1 | 75.7% | 68.4% | 71.1% | 54.7% | 45.1% | -2.12% (active) | 29.2% | 31.5% | 59.9% | 39.8% | 66.2% | 6.94% (active) | 43.5% | 51.1% | 56.7% | – | 38.7% | 53.7% | 30% | 5.5% (active) |
| Fc1ccc(Nc2nc(NCCNc3ccnc4cc(Cl)ccc34)nc(N3CCOCC3)n2)cc1 | 93% | 94.8% | 73.7% | 85% | 34.9% | -5.61% (active) | 48.1% | 55.7% | 53.6% | -85.7% (active) | 75% | 1.44% (active) | -63.1% (active) | 20.1% | 66.6% | – | 69.3% | -88.8% (active) | -42.7% (active) | 21.3% |
| Fc1ccccc1-c1nc(-c2nc3cc(Cl)c(Cl)cc3[nH]2)c2ccccn12 | 69.2% | 78.5% | 67.8% | 68.8% | 57.3% | 49.6% | 72.5% | 72.2% | 86.4% | 89.6% | 51.5% | 73.1% | 34.5% | 91.4% | 77.4% | – | – | 82.2% | 71% | 69.2% |
| O=S(=O)(NCCNc1nccc(-c2c(-c3ccc(F)cc3)nc3sccn23)n1)c1ccc(F)cc1 | 78.7% | 72.8% | 77.4% | 84.4% | 48.6% | 82.7% | 89.6% | 49.3% | 73.7% | 58.8% | 75.9% | 56.7% | 76.8% | 78.4% | 79.2% | – | 102% | 102% | 73.7% | 70% |
| CC1(C)C(=O)/C(=C\c2ccc(C(F)(F)F)cc2)C[C@]2(C)[C@H]3CC[C@@H]4[C@H]5[C@H](C(=O)/C=C/c6ccc(C(F)(F)F)cc6)CC[C@]5(CO)CC[C@@]4(C)[C@]3(C)CC[C@@H]12 | 100% | 91.4% | 101% | 101% | 99.4% | 93.7% | 97.9% | 90.6% | 107% | 115% | 109% | 86.9% | 96.2% | 98.4% | 89.7% | – | 93.7% | 101% | 93.1% | 103% |
| CC(=O)Nc1ccc(S(=O)(=O)n2ccc(-c3ccc4c(c3)CCC(C)(C)O4)n2)cc1 | 56.6% | 52.4% | 89% | 94.4% | 41.4% | 69.8% | 54% | 57.8% | 79.8% | 88.8% | 83.5% | 36.7% | 82.5% | 88.6% | 77.3% | 60.2% | 73.8% | 46% | 64.7% | – |
| COc1cc(-c2nn(-c3cccc(NC(=O)Nc4cc(C(F)(F)F)cc(C(F)(F)F)c4)c3)cc2-c2ccncc2)ccc1Cl | -3.3% (active) | 8.68% (active) | 26.1% | -77.6% (active) | -49.7% (active) | -50.2% (active) | -34.4% (active) | -23.8% (active) | -71.1% (active) | -98.7% (active) | 3.89% (active) | -10.7% (active) | -10.7% (active) | -92% (active) | -46.3% (active) | – | -53.5% (active) | -45.1% (active) | -42.1% (active) | -68.1% (active) |
| CN(C)CCCN(c1nc(C(Cl)(Cl)Cl)ns1)c1nc(C(Cl)(Cl)Cl)ns1 | 58.9% | 53.9% | 65.5% | 48.4% | 8.42% (active) | -0.62% (active) | 39.4% | 37.5% | 42.4% | 10.2% | 75% | 0.874% (active) | 44.8% | 39.4% | 34.3% | – | 73.2% | 19.8% | -19% (active) | 36.8% |
| C=C(C)[C@@H]1C[C@@H]2Cc3cc(F)ccc3N1O2 | 96.6% | 99.1% | 104% | 94.4% | 102% | 56.1% | 91.3% | 97.9% | 103% | 106% | 114% | – | 83% | 99.8% | 101% | 106% | 95.6% | 99.1% | 95.5% | 108% |
| CC(=O)Nc1nc(N)nc(NC(C)=O)c1N=O | 95.3% | 105% | 140% | 106% | 123% | 108% | 101% | 107% | 106% | 116% | 107% | 124% | – | 114% | 98.7% | – | 105% | 113% | 104% | 135% |
| CC(O)CN1CCCCC1 (stereo unspecified) | 100% | 106% | 111% | 122% | 104% | 111% | 88.8% | 105% | 105% | 111% | 117% | – | 112% | 105% | 101% | 104% | 111% | 104% | 105% | 108% |
| CN1C=CN(Cc2ccc(-c3ccccn3)nc2)[CH-]1.CN1C=CN(Cc2ccc(-c3ccccn3)nc2)[CH-]1.[Au+3] | 36.3% | 66.7% | -3% (active) | 61.6% | 21.3% | 66.6% | 34.2% | 45.2% | 52.8% | 28.4% | – | 21.9% | 21.5% | 28.1% | 44.1% | 17.3% | 17.4% | 2.13% (active) | 35.6% | 19.5% |
| Cc1ccc(-c2nc(C(Cl)Cl)n3nc(-c4ccccc4)cc3n2)cc1 | 47.3% | 88% | 83.3% | 3.61% (active) | 15.5% | -8.47% (active) | 100% | 12% | 17.8% | 6.05% (active) | -9.74% (active) | 21.2% | 74.7% | 11.5% | 8.85% (active) | 66.2% | 29.8% | 94.1% | 95.7% | – |
| CC(=O)Oc1cccc(S(=O)(=O)n2cc(C(=O)C(=O)Nc3ccncc3)c3ccccc32)c1 | 62.6% | 73.6% | 92.3% | 87.2% | 82.1% | 70.5% | 63.9% | 72.7% | 91.2% | 100% | 104% | – | 90.4% | 66.1% | 103% | 58.5% | 86.7% | 93.9% | 102% | 90.8% |
| NC(=S)N/N=C1\CCCC(C(F)(F)F)C1 (stereo unspecified) | 101% | 117% | 101% | 107% | 109% | 96% | 94% | 100% | 98.9% | 114% | – | 46.3% | 104% | 102% | – | 100% | 101% | 73.2% | 95.6% | 123% |
